In all, about 69,000 compounds went through this assay and about 1,000 (1.4%) showed an effect of 50% or more. The list comes from a sample in which strong results are over-represented; it also holds similar structures and randomly drawn compounds.
System: Leishmania donovani
Assay: Leishmania intramacrophage assay
Type: functional, organism-based
Design: scale not given: in the data most compounds retested in dose-response had high values

CN1CCN(S(=O)(=O)c2ccc(Sc3nccn3C)nc2)CC1
Percent Effect (30.3 µM, […]): 0.3902%

Cn1ccnc1Sc1ccc(S(N)(=O)=O)cn1
Percent Effect (30.3 µM, […]): -16.43%

Cl.Cn1ccnc1Sc1ccc(N)cn1
Percent Effect (30.3 µM, […]): 50.34%

COC(=O)CC1C(=O)NCCN1c1nc2c(s1)c(C)nn2C (stereo not drawn)
Percent Effect (30.3 µM, […]): 6.396%

COc1ccc2c(O)c(NC(=O)NCC3CC3)cnc2c1
Percent Effect (30 µM, 30.03 µM): -30.24%

N#Cc1cccc(CN2C(=O)C3(CCNCC3)Nc3ccccc32)c1
Percent Effect (30.3 µM, […]): 37.63%

CC(C)c1ccc(CN2C(=O)C3(CCNCC3)Nc3ccccc32)cc1
Percent Effect (30.3 µM, […]): 100.4%

C=Cc1ccc(CN2C(=O)C3(CCNCC3)Nc3ccccc32)cc1
Percent Effect (30.3 µM, […]): 98.05%

NC(=O)c1ccc(CN2C(=O)C3(CCNCC3)Nc3ccccc32)cc1
Percent Effect (30.3 µM, […]): 29.82%

C=Cc1ccc(CN2CCCC3(CNC(=O)c4ccccc4O3)C2)cc1 (stereo not drawn)
Percent Effect (30.3 µM, […]): -7.721%

Cl.O=C1CC2(CCNCC2)C(=O)N1Cc1ccc(F)cc1
Percent Effect (30.3 µM, […]): 26.47%

O=C(O)C(F)(F)F.O=S(=O)(N[C@@H]1CCO[C@]2(CCN(CC3CCOCC3)C2)C1)C1CC1
Percent Effect (30.3 µM, […]): 12.64%

Cn1cccc1C(=O)NCc1cn2c(n1)CN(Cc1ccccn1)CC2.O=C(O)C(F)(F)F.O=C(O)C(F)(F)F
Percent Effect (30.3 µM, […]): 52.64%

Cn1cc(C(=O)NCc2cn3c(n2)CN(Cc2ccccn2)CC3)cn1.O=C(O)C(F)(F)F.O=C(O)C(F)(F)F
Percent Effect (30 µM, 30.03 µM): 26.85%

Cn1cccc1C(=O)NCc1cn2c(n1)CN(Cc1cccnc1)CC2.O=C(O)C(F)(F)F.O=C(O)C(F)(F)F
Percent Effect (30.3 µM, […]): 5.106%

O=C(c1cccc2[nH]ccc12)N1CCC2(CCOC2)C1 (stereo not drawn)
Percent Effect (30.3 µM, […]): 24.57%

Cc1cnc(N2CCOCC3(CCN(c4ccccn4)C3)C2)nc1.O=C(O)C(F)(F)F.O=C(O)C(F)(F)F (stereo not drawn)
Percent Effect (30.3 µM, […]): -8.514%

CCc1c(C)sc2nc3n(CCN4CCOCC4)nc(SC)n3c(=O)c12
Percent Effect (30.3 µM, […]): 9.764%

CCc1c(C)sc2nc3n(CCN(C)C)nc(SC)n3c(=O)c12
Percent Effect (30.3 µM, […]): 24.34%

CCc1c(C)sc2nc3n(CCN4CCCCC4)nc(SC)n3c(=O)c12
Percent Effect (30.3 µM, […]): 50.52%

CCn1cc(Br)c(C(=O)NCc2cccnc2)n1
Percent Effect (30 µM, 30.03 µM): 0.8694%

N#Cc1cnc(N2CCC3(CC2)OCCO3)nc1N
Percent Effect (30.3 µM, […]): 39.63%

Cc1cccc(-c2noc(CN3CCC(N4CCNC4=O)CC3)n2)c1
Percent Effect (30 µM, 30.03 µM): 37%

O=C1NCCN1C1CCN(Cc2nc(-c3ccoc3)no2)CC1
Percent Effect (30 µM, 30.03 µM): 14.49%

Cc1ccccc1-c1noc(CN2CCC(N3CCNC3=O)CC2)n1
Percent Effect (30 µM): 45.33%

Cc1ccc(-c2noc(CN3CCC(N4CCNC4=O)CC3)n2)cc1
Percent Effect (30 µM): 33.86%

O=C1NCCN1C1CCN(Cc2nc(-c3ccccc3)no2)CC1
Percent Effect (30 µM): 51.92%

O=C1NCCN1C1CCN(Cc2nc(-c3ccsc3)no2)CC1
Percent Effect (30 µM): 51.47%

NC(=O)C1CCCN1C(=O)c1cccc2c1OCO2 (stereo not drawn)
Percent Effect (30.3 µM, […]): -0.4744%

CCC(NC(=O)C1CC1)c1ccccc1OCC(=O)N1CCCC1 (stereo not drawn)
Percent Effect (30 µM): -1.247%

CNC(=O)C1CN(C)CCN(C(=O)CCn2nnc3ccccc32)C1 (stereo not drawn)
Percent Effect (30.3 µM, […]): 12.96%

CN(C)c1ccc(C2CC(=O)Nc3c2cnn3Cc2ccco2)cc1 (stereo not drawn)
Percent Effect (30.3 µM, […]): 7.757%

Cc1nc(C2CCNCC2)cc(N(C)Cc2cc3cc(F)ccc3[nH]2)n1
Percent Effect (30.3 µM, […]): 78.55%

CCN(Cc1c(F)cccc1Cl)c1cc(C2CCNCC2)nc(C)n1
Percent Effect (30.3 µM, […]): 100.4%

Cc1nc(-c2ccc(F)cc2)cc(C2CCNCC2)n1
Percent Effect (30.3 µM, […]): 99.23%

CN(Cc1cc2cc(F)ccc2[nH]1)C(=O)C1CC(=O)N(C2CCCC2)C1 (stereo not drawn)
Percent Effect (30.3 µM, […]): 9.704%

CCN(Cc1ccncc1)c1cc(C2CCCNC2)nc(C)n1 (stereo not drawn)
Percent Effect (30.3 µM, […]): -18.58%

COc1ccc2[nH]c(CNc3cc(C4CCNCC4)nc(C)n3)cc2c1
Percent Effect (30.3 µM, […]): -59.5%

Cc1nc(-c2ccc(F)c(F)c2)cc(C2CCNCC2)n1.Cl
Percent Effect (30.3 µM, […]): 47.49%

Cc1c(CN(C)c2cc(C3CCCNC3)ncn2)[nH]c2ccccc12 (stereo not drawn)
Percent Effect (30.3 µM, […]): 16.72%

Cc1ccc(-c2cc(C3CCNCC3)nc(C)n2)cc1.Cl
Percent Effect (30.3 µM, […]): 14.23%

CCN(Cc1ccncc1)c1cc(C2CCNCC2)nc(C)n1
Percent Effect (30.3 µM, […]): 4.844%

CN(Cc1cc2cc(F)ccc2[nH]1)c1cc(C2CCCNC2)ncn1 (stereo not drawn)
Percent Effect (30.3 µM, […]): 78.22%

Cc1nc(C2CCNCC2)cc(N(C)CCc2cn[nH]c2)n1
Percent Effect (30.3 µM, […]): 2.569%

CN(C)c1ccc(NC(=O)c2cccc(N(C)C)c2)nc1
Percent Effect (30.3 µM, […]): -2.123%

CCC(Nc1nc(C)nc2c1cnn2C)c1ncnn1CC (stereo not drawn)
Percent Effect (30.3 µM, […]): 26.92%

O=C(CCn1ccc2cc(Br)ccc21)/N=c1\[nH]nc(C2CCCO2)s1 (stereo not drawn)
Percent Effect (30.3 µM, […]): 4.273%

Cc1ccoc1-c1nnc(CNCC2CCCN2c2cccnn2)o1 (stereo not drawn)
Percent Effect (30 µM, 30.03 µM): -17.44%

COCCN(C)C[C@@H]1CN(C(=O)c2ccc(C)cc2)C[C@@H]1CO
Percent Effect (30.3 µM, […]): 11.58%

CN1CCCC2(CCN(C(=O)Cn3ncc4ccccc4c3=O)C2)C1=O (stereo not drawn)
Percent Effect (30.3 µM, […]): -13.05%

Cc1ccc(CN2CCN(CC(=O)N(C)C)[C@@H]3CS(=O)(=O)C[C@@H]32)cc1C
Percent Effect (30.3 µM, […]): 18.74%

COc1ccc(-c2noc(C(N)CCSC)n2)cc1 (stereo not drawn)
Percent Effect (30.3 µM, […]): -25.69%

NC(=O)c1ccc(OCCCN2C[C@H](C3CC3)[C@@H](N)C2)cc1
Percent Effect (30.3 µM, […]): 42.52%

N[C@H]1CN(CCCOc2ccccc2)C[C@@H]1C1CC1
Percent Effect (30.3 µM, […]): 66.02%

N[C@H]1CN(CCOc2ccc(F)cc2)C[C@@H]1C1CC1
Percent Effect (30.3 µM, […]): 44.73%

COCc1nn(C(C)C)c2c1CCN(Cc1nccs1)C2.O=C(O)C(F)(F)F
Percent Effect (30.3 µM, […]): -18.46%

Cc1c(C2CCOC(C)(C)C2)nc(N)c(C#N)c1-c1ccc(O)cc1 (stereo not drawn)
Percent Effect (30.3 µM, […]): -5.002%

CCn1cc(-c2c(C)c(C3CCOC(C)(C)C3)nc(N)c2C#N)cn1 (stereo not drawn)
Percent Effect (30.3 µM, […]): 20.42%

CCCc1c(C2CCOC(C)(C)C2)nc(N)c(C#N)c1-c1cnn(C)c1 (stereo not drawn)
Percent Effect (30.3 µM, […]): 65.78%

CC(C)Oc1ccc(CN2CCC(c3n[nH]c4ncccc34)CC2)cc1
Percent Effect (30.3 µM, […]): 1.844%

Cc1ccccc1N1CCN(c2cc(N(C)C)ncn2)C(C)C1 (stereo not drawn)
Percent Effect (30.3 µM, […]): 15.61%

Cc1ccccc1N1CCN(c2ccncn2)C(C)C1 (stereo not drawn)
Percent Effect (30.3 µM, […]): 61.35%

Cc1ccc(N2CCN(c3ccccc3C)CC2C)nn1 (stereo not drawn)
Percent Effect (30.3 µM, […]): 9.128%

— ChEMBL document CHEMBL3988442, “University of Dundee, Small-Polar-MMV Screening Library” (2021)
